The values below come from PubChem BioAssay AID1628 (Sanford-Burnham Center for Chemical Genomics, 2009).

Screen size: about 190,000 compounds; about 930 (0.49%) were called active. This is one part of the list. Measured potencies and affinities stand elsewhere. Unmarked numbers belong to inactive results.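 The calls were made as follows: active = z-score of insulin promoter reporter brightness in nuclei below -3 at 5 µM, with at least 500 cells counted; inconclusive = wells with under 500 cells, flagged as toxic or sparse; inactive = the rest.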

A short description of the test: decrease of insulin promoter-GFP reporter – imaging, high-content screening, mouse beta cells (AID 1628). The following applies: MIN6 insulin promoter GFP reporter, at 5 µM, stronger effect = lower value.
Turning to `O=C(OCC(=O)N1CCN(c2ccccc2)CC1)c1cccc(Cl)c1`, the z-score is 1.29.
Under `N#C/C(=C\N1CCN(Cc2ccc3c(c2)OCO3)CC1)c1nc2ccccc2s1` stands 3.92.
For `CC(=O)Nc1ccc(C(=O)N/N=C/c2cc(Br)cc(Br)c2O)cc1`, the z-score was -3.57 (active).
On to `COc1ccc2nc(SCC(=O)Nc3c(C)cccc3C)[nH]c2c1`, for which the z-score is 3.26.
The same measure for `O=C(Nc1nnc(-c2ccc(Cl)s2)o1)C1CC1`: 2.8; for `O=C(NCCCN1CCN(Cc2ccccc2)CC1)C1CCN(c2nnc(-n3cccc3)s2)CC1`: -4.79 (active).
Under `O=C1S/C(=C\c2ccc(N3CCOCC3)o2)C(=O)N1c1ccccc1` stands 12.7; under `COc1ccc2[nH]cc(CCN3C(=O)CCC3=O)c2c1`, -5.12 (active); under `COC(CNC(=O)c1ccc(Cn2c(=S)[nH]c3cc4c(cc3c2=O)OCO4)cc1)OC`, 3.48.
Under `O=C(CN1CCN(Cc2ccc(Cl)cc2)C1=O)NCCCN1CCN(c2ccc(F)cc2)CC1` stands -4.01 (active); under `N#C/C(=C/c1ccc(-c2ccc(S(N)(=O)=O)cc2)o1)c1nc2ccccc2s1`, 16.5.
Take `CN(C)c1ccc(/C=C/C(O)=C2/C(=O)N(C)C3(C)CC2c2ccccc2O3)cc1` (configuration not stated): the z-score is 3.04.
The same measure for `COc1cc(C)c(CNc2ccc(OC)c(OC)c2)cc1C`: -4.27 (active).
The same measure for `CCOC(=O)c1c(-c2ccc(C)cc2)csc1NC(=O)/C(C#N)=C/c1ccc(O)c(OC)c1`: 8.18.
With `Cc1csc(SCC(=O)Nc2cccc3nsnc23)n1`, the z-score was -3.34 (active).
The same measure for `O=C(NCc1cccs1)c1ccc(N2CCCCC2)nc1`: 3.41.
Under `NCCc1nnc(SCc2ccccc2F)o1` stands 1.04; under `COc1ccc(Cn2c(=O)sc3ccccc32)cc1OC`, -3.63 (active).
The same measure for `CCN1/C(=C/c2cc[n+](CCCS(=O)(=O)[O-])c3ccccc23)Sc2ccccc21`: 6.08.
`CCN1/C(=C/C=C/c2oc3ccc4ccccc4c3[n+]2CC)Oc2ccc3ccccc3c21`: the z-score is 17.
Under `COc1ccc2c(C(=O)CN(C)C3CCCCC3)c[nH]c2c1` stands 4.45; under `CCOC(=O)c1cnn(-c2cc(C)nc3c(-c4ccccc4)cnn23)c1N`, 3.62.
Regarding `Cn1c(-c2ccc3c(c2)OCO3)cc(=O)c2ccccc21`, the z-score was -0.67.
Under `Cc1ccc(OCCn2nc3ccccc3n2)c(C)c1` stands -6.61 (active).
For the compound `Cc1oc(C)c2c(=O)ccc3c(c12)OC(N)=C(C#N)C3c1ccccc1` (configuration not stated), the z-score was 6.6.
The same measure for `O=C(Cc1nc(-c2ccc([N+](=O)[O-])cc2)cs1)Nc1ccccc1`: 8.58; for `O=C(CSc1ccc2ccccc2c1)NCCc1ccc(O)c(O)c1`: -3.3 (active).
